Screening results (PubChem)
CYP2C9 inh: human CYP2C9 inhibition | CYP2C9 Supersomes, luciferin-H conversion, luminescence | inhibition, % at 5 µM | hit rate 20% among 96,000 | AID 777;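 active = blocking of liver enzyme CYP2C9 beyond about 50% at 5 µM, limit read from the data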
Plk1 PBD FP: inhibitors of human Plk1 polo box domain binding; P53350; inhibition, %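 (tested at about 20 µM)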; hit rate 0.13% among 97,000; Plk1 PBD phosphopeptide binding, fluorescence polarization; AID 693; in the data active = inhibition above about 34%, passing the limit was not always enough
Target sequence (P53350 whole entry, looked up, the tested form may be a part): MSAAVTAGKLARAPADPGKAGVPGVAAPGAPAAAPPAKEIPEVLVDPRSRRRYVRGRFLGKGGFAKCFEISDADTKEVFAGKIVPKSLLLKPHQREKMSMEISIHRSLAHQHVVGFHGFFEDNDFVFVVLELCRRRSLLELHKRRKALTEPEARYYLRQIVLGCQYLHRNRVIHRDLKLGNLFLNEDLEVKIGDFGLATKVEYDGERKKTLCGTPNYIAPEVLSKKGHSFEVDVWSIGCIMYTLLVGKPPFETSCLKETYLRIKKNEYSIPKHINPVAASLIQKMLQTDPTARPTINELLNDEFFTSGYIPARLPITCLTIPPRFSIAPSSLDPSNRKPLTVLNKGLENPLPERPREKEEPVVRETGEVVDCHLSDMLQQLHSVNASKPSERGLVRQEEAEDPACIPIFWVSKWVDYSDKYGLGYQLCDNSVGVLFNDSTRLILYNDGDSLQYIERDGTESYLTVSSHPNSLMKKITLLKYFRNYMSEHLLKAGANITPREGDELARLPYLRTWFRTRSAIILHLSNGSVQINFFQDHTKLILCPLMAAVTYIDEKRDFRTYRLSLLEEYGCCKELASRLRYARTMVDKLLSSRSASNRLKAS
PLK1 inh: blocks human PLK1 kinase activity | recombinant PLK1 kinase, TR-FRET peptide phosphorylation | inhibition, % at 10 µM | hit rate 0.53% among 97,000;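 active = inhibition of 50% or more in the single-concentration screen; inactive = inhibition below 50%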
CYP2C19 activ: increases human CYP2C19 enzyme activity. P33261. recombinant CYP2C19, luciferin-H EGE luminescence; stronger effect = higher value; 0 = fully inhibited enzyme, 1 = untreated enzyme. activation factor at 5 µM. 96,000 tested, under 10 active;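 active = activation factor of at least 2 at 5 µM in the primary screen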
CYP2C9 act: CYP2C9 (human) activation | activation factor at 5 µM | hit rate 1.4% among 96,000 | AID 1024 | P11712 | recombinant CYP2C9, luciferin-H conversion, luminescence; stronger effect = higher value; factor 1 = untreated enzyme, 0 = blocked;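 active = activation factor of 2 or more for CYP2C9 at a 5 µM dose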
CYP2C19 inh: blocks human cytochrome P450 2C19 | P33261 | CYP2C19 Supersomes, luciferin-H EGE luminescence, 30 min | inhibition, % at 5 µM | hit rate 21% among 96,000;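 active = CYP2C19 inhibition above a set limit at 5 µM in the primary screen, cut at about 50% in these data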
A number is an active result; n = inactive; x = no result given. This is a sample that favours compounds with a hit; in the whole collection about 28% have one here.

SMILES | CYP2C9 inh | Plk1 PBD FP | PLK1 inh | CYP2C19 activ | CYP2C9 act | CYP2C19 inh
Cc1c(/C=C/C(=O)c2ccc(Cl)s2)cnn1C | x | n | n | x | x | x
CC1CCN(C(=O)C2CCC(CNS(=O)(=O)c3cccc4cccnc34)CC2)CC1 (configuration not stated) | n | n | n | n | 2.9 | n
CCOC(=O)/C=c1\s/c(=C\c2c(OC)ccc3ccccc23)c(=O)n1CC(=O)NCC1CCCO1 (configuration not stated) | n | n | n | n | n | 57
CCOC(=O)COc1ccc(S(=O)(=O)c2ccc(OCC(=O)OCC)cc2)cc1 | n | n | n | n | n | n
COc1cc(C2C(C#N)=C(N)Oc3n[nH]c(C)c32)ccc1OC(=O)c1ccccc1 (configuration not stated) | n | n | n | n | n | n
O=c1c(-c2ccc3c(c2)OCCO3)coc2cc(O)cc(O)c12 | n | n | n | n | 2.4 | n
O=C(Nc1cccc(Br)c1)c1ccn[nH]1 | n | n | n | n | n | n
CCCCN1C(=O)C2ON(c3ccccc3C)C(c3ccco3)C2C1=O (configuration not stated) | 95.7 | n | n | n | n | 77.3
C=CCn1c(=O)c2ccccc2n2c(SCc3nc(N)nc(Nc4ccccc4C)n3)nnc12 | n | n | n | n | n | n
CCCCC(=O)Nc1cccc(NC(=O)CC)c1 | n | n | n | n | n | n
CCOc1ccccc1NC(=O)CN(c1ccc(OC)cc1)S(=O)(=O)c1c(C)noc1C | 90 | n | n | n | n | 89
COc1ccc(C)cc1-n1c(SCC(=O)Nc2cc(C)on2)nc2sc(C)c(C)c2c1=O | n | n | n | n | n | n
O=C(O)CNC(=O)CCN1C(=O)c2ccccc2C1=O | n | n | n | n | n | n
CCOC(=O)Cc1csc(NC(=O)CSc2nnc(C3CC3)n2C)n1 | x | n | n | x | x | x
Cc1c(N=Cc2cc3c(cc2Cl)OCO3)c(=O)n(-c2ccccc2)n1C | n | x | x | n | n | n
S=C(c1ccc2c(c1)OCO2)N1CCCCCC1 | 55 | n | n | n | n | 99
CC(=O)Nc1ccc(S(=O)(=O)N(C)S(=O)(=O)c2ccc(F)cc2)cc1 | n | n | n | n | n | 52
C=CCNc1nnc(-c2ccncc2)s1 | n | n | n | n | n | 77
O=C(CCOc1ccccc1)OCC(=O)c1cc2ccccc2o1 | 65 | n | n | n | n | 70
COc1cc2c(cc1OC)CN(C(=O)CC1CC3CCC1C3)CC2 (configuration not stated) | n | n | n | n | n | n
COc1cc(C2C(C(C)=O)=C(O)C(=O)N2CCc2c[nH]c3ccccc23)ccc1O (configuration not stated) | 63.7 | n | n | n | n | n
CCOc1ccc(-c2nc(-c3ccncc3)no2)cc1OCC | 63 | n | n | n | n | n
Cc1c(NC(=O)c2ccc(F)c(S(=O)(=O)N3CCOCC3)c2)c(=O)n(-c2ccccc2)n1C | n | n | n | n | n | n
COc1ccnc(NCc2cccc(C(F)(F)F)c2)c1C#N | n | n | n | n | n | 54
COC(=O)c1cc(NC(=O)Cc2ccc(OC)cc2)cc(C(=O)OC)c1 | 84 | n | n | n | n | n
SMILES | CYP2C9 inh | Plk1 PBD FP | PLK1 inh | CYP2C19 activ | CYP2C9 act | CYP2C19 inh
O=C(Oc1c(-c2ccccc2)oc2ccccc2c1=O)c1ccccc1 | n | n | n | n | n | n
COc1ccccc1-c1c(C)oc2cc(OC(=O)c3ccco3)ccc2c1=O | 55 | n | n | n | n | 64
CSc1nsc(SCC(=O)Nc2ccc(Br)cn2)n1 | n | n | n | n | n | 73.3
Fc1ccc(Cl)cc1/C=N/n1cnnc1SCc1ccccc1 | n | n | n | n | n | 66
CCCn1c(C2CC(=O)N(c3cc(OC)ccc3OC)C2)nc2ccccc21 (configuration not stated) | n | x | x | n | n | n
CCCS(=O)(=O)N1CCC(C(=O)NCCN(C)Cc2ccccc2)CC1 | n | n | n | n | n | n
CN1CCN(S(=O)(=O)c2cc([N+](=O)[O-])ccc2N2CCCCCC2)CC1 | n | n | n | n | n | 56
Cc1cc(NC(=O)CN2CCCCC2C)no1 (configuration not stated) | n | n | n | n | n | n
O=C(Cc1c(O)c2ccccc2[nH]c1=O)OC1CCCCC1 | n | n | n | n | n | n
COc1ccc(Cl)cc1NC(=O)CN(C)C1CCCCC1 | n | n | n | n | 2.3 | 86
COc1cc(CN2CCC(C(=O)N3CCCC(C)C3)CC2)cc(Br)c1O (configuration not stated) | n | n | n | n | n | n
C(=N\Nc1ncnc2sc3c(c12)CCC3)/c1ccncc1 | 82 | n | n | n | n | 83
CCCn1nc2cc(C(=O)NCc3ccc(OC(F)(F)F)cc3)ccc2c1OCC | 63 | n | n | n | n | n
COc1ccccc1N(C)S(=O)(=O)c1ccc(C(=O)NCC(C)C)cc1 | 83 | n | n | n | n | 52
CCOc1ccc(CC2c3cc(OCC)c(OCC)cc3CCN2C(=O)c2cc(OC)c(OC)c(OC)c2)cc1OCC (configuration not stated) | 60 | n | n | n | n | 65
O=c1[nH]c2ccc(S(=O)(=O)NCc3ccccn3)cc2s1 | n | x | x | n | n | n
Cn1nc(C(=O)Nc2cccnc2)c2ccccc2c1=O | n | n | n | n | n | n
O=C(COC(=O)c1ccc(S(=O)(=O)NCc2ccco2)cc1)NCC1CCCCC1 | 58 | n | n | n | n | n
Cc1ccc(Cl)cc1N1CCN(C(=O)C2(S(=O)(=O)c3ccc(Cl)cc3)CC2)CC1 | 89 | n | n | n | n | 84
Cc1ccc(-n2c(C)c3c(C)nnc(C)c3c2C)cc1 | n | x | x | n | n | 58
O=C(COc1ccc(Br)cc1Br)NC(=S)N1CCCc2ccccc21 | 77 | n | n | n | n | n
COC(=O)c1cc(NC(=O)Cn2c(=O)cnc3ccccc32)cc(C(=O)OC)c1 | 89.3 | n | n | n | n | n
COC(=O)C1=C(N)Oc2cc(C)n(CCN3CCOCC3)c(=O)c2C1c1cccnc1 (configuration not stated) | n | n | n | n | n | 71.2
O=C(Cc1cnn(-c2ccccc2)c1)c1ccc(O)c(O)c1O | 79 | n | n | n | n | 65
NS(=O)(=O)c1ccc(CNC(=O)CCC2CCCCC2)cc1 | n | n | n | n | n | n
Cc1nc(SCC(=O)c2ccccc2)n[nH]1 | 52.2 | n | n | n | n | n
Cc1[nH]c2ccccc2c1C1(O)C(=O)N(C(C)C)c2ccccc21 (configuration not stated) | n | n | n | n | n | 95
CCOC(=O)c1cccc(NC(=O)CSc2nnc(-c3ccoc3C)n2CCOC)c1 | 89.0 | n | n | n | n | 82.9
C/C(=N\OC(=O)c1cccc(C)c1)c1sc(-c2ccccc2)nc1C | n | n | n | n | n | 52
O=C(/C=C/c1ccco1)NC(=S)Nc1ccc(Cl)cn1 | n | n | n | n | n | n
